Source: PubChem BioAssay
Pf growth 96h = inhibits malaria parasite growth, 96 h | 320,000 tested, 6.9% active | P. falciparum luciferase reporter growth, 96 h | AID 504834 | Potency, µM (doses to about 28.7 µM), for the others: at the top dose activity change, negative = inhibition, most hits filed as inhibitors; also: potency is read from the fitted curve at half-maximal effect
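Two parasite generations (96 h, 37 C, 5% CO2) of compound exposure in infected erythrocytes (0.05% parasitemia, 2% hematocrit). Luciferase-reporter P. falciparum; decreased luminescence indicates inhibited growth, aimed at apicoplast-acting delayed death.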
HCV inhibitor = blocks hepatitis C virus. Huh7.5.1 HCVcc-Cre infection, luciferase reporter, 44 h. Potency, µM (doses to about 41.8 µM), for inactives: top-dose activity change, negative = inhibition, actives largely listed as inhibitors. 340,000 tested, 3.4% active. AID 651820; also: potency is read from the fitted curve at half-maximal effect
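After 44 h co-culture of compound, cells and HCVcc-Cre (~0.5 moi), substrate is added for 15 min at room temperature and luciferase measured over 15 sec. Cells were seeded at 1,000/well and pre-cultured 4 h.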
Pf growth 48h = inhibits P. falciparum growth in the first generation, 48 h; Potency, µM (top dose mostly 28.7 µM), for inactives: at the highest dose activity change, negative = inhibition, hits mostly inhibitors; P. falciparum luciferase growth in erythrocytes, 48 h; 310,000 tested, 5.9% active; AID 504832; also: potency is read from the fitted curve at half-maximal effect
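First compound was added to culture medium, then infected red cells at 0.1% parasitemia and 2% hematocrit (final). After incubation at 37 C under 5% CO2, luciferase detection reagent was dispensed and light output recorded.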
HCMV inh = human cytomegalovirus inhibition; 410,000 tested, 4.5% active; HFF cells, HCMV-luciferase reporter, 72 h; stronger effect = lower value; activity change, negative = inhibition, % at 57.5 µM; in the data active = activity change below about -60%; inconclusive = no clear call, values can overlap the other calls; inactive = above about -39%
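Compounds were evaluated in HFFs infected with an HCMV luciferase reporter virus (MOI 1 PFU/cell). Luciferase in lysates collected 72 h post infection served as the replication measure.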
Numbers without * were called inactive; ? = inconclusive; . = no result shown. Sampled rows, rich in hits. Any-hit rate of the full collection: about 13%. Unless noted, calls follow the shape of the dose curve; as a rule, active = well fitted inhibition curve with a large enough effect; inconclusive = small, poorly fitted or top-dose-only effect, or another doubt; inactive = no such curve, though single readings can be large or run the other way. % is scaled to controls: 0 for no effect and ±100 for the full control effect.

SMILES	Pf growth 96h	HCV inhibitor	Pf growth 48h	HCMV inh
COc1ccc(-n2c(-c3ccco3)n[nH]c2=S)cc1	-9%	2%	-20%	-2
CCCc1cc(=O)oc2cc(C)cc(OCC(=O)NC3CC3)c12	2.1µM*	-10%	1.7µM*	-22
CCCn1c(SCC(=O)N2c3ccccc3Sc3ccccc32)nc2c1c(=O)n(C)c(=O)n2C	?	?	-7%	-26
CN1CCN(CCCCOc2ccccc2C=O)CC1	33%	10µM*	?	-28
CC1CCc2c(sc(NC(=O)/C=C/c3cccs3)c2C(=O)O)C1 (centres undefined)	9.3µM*	?	6%	28
CCOc1ccccc1N1CCN(C(=O)CCCN2C(=O)c3cccc4cccc(c34)C2=O)CC1	9.3µM*	?	?	?
CCOc1ccc(-n2c(=O)c3c4c(sc3n(Cc3cccc(Cl)c3)c2=O)CCCC4)cc1	.	.	.	9
COc1ccccc1CNC(=O)CC(c1ccc(C)cc1)N1Cc2ccccc2C1=O (centres undefined)	.	.	.	-14
O=C(NNC(=O)c1ccccn1)c1cccc([N+](=O)[O-])c1	17%	-29%	13µM*	-28
COc1cnc(-c2ccccn2)nc1Sc1ccccc1	?	6.3µM*	13µM*	-100*
CC(=O)N1CCc2cc(S(=O)(=O)NC(CC(C)C)C(=O)N3CCCC3)ccc21 (centres undefined)	12µM*	16%	11%	-30
C=C1C[C@@]2(C)CCCC3=CC(=O)C=C[C@@]32c2ccc(OC)c(OC)c21	.	.	.	-4
CC(C)CCNC(=O)c1onc(CSc2ccncc2)c1C(=O)NCCC(C)C	-23%	4%	-18%	-15
Cc1ccc(CSc2nnc(-c3cccc(S(=O)(=O)N4CCOCC4)c3)n2C2CCCC2)cc1	8.3µM*	?	9.3µM*	?
OCC1OC([S-])[C@H](O)C(O)C1O.[Au+] (some centres undefined)	4.8µM*	.	-22%	.
COc1ccc(Cl)cc1C(=O)Nc1ccc2c(c1)OCO2	.	11µM*	46%	260
CCN(CC)c1ccc(CC2C(=O)N(C)C(=O)N(C)C2=O)cc1	15%	0%	?	.
CC(=O)NCCc1c[nH]c2ccccc12	13%	0%	13%	.
CCOC(=O)c1c(S(=O)(=O)N2CCC(C)CC2)c(C)n(C)c1C	8.3µM*	7%	10%	0
C[C@@H](C(=O)NCCc1ccccc1)N1C(=O)N2CCc3c([nH]c4ccccc34)[C@@]2(C)C1=O	?	11µM*	?	-5
CC(=O)N1CCc2c(sc(NC(=O)CCS(=O)(=O)c3ccccc3)c2C(N)=O)C1	-27%	?	?	-11
CCOc1ccccc1NC(=O)CCc1c(C)nc2c(c(C)nn2-c2ccccc2)c1C	.	.	.	6
CN(CC(=O)Nc1ccccc1-c1ccccc1)C1CCCCC1	106%	?	?	?
O=S(=O)(c1cccc2cccnc12)N1CCN(c2ccc(F)cc2)CC1	15µM*	2%	-7%	-22
O=C(Cn1cc(S(=O)(=O)Cc2cccc(Cl)c2)c2ccccc21)NCc1ccccc1Cl	.	.	.	0
SMILES	Pf growth 96h	HCV inhibitor	Pf growth 48h	HCMV inh
Cc1oc(S(=O)(=O)N2CCCCC2)cc1NC(=O)Nc1ccc(F)cc1	5.9µM*	?	?	-1
O=C(c1cccs1)N1CCN(c2nc3ccccc3s2)CC1	53%	-12%	5%	-36
CC1=C(C(=O)Nc2cccnc2)C(c2ccc(F)cc2)n2nc(SCc3ccccc3F)nc2N1 (centres undefined)	.	.	.	8
COc1ccc(-c2nsc3c(SCc4ccccc4)ncnc23)cc1	1.9µM*	19%	19%	-5
Cc1ccc(-c2cnc(C3CC3)o2)cc1S(=O)(=O)Nc1ccc(F)cc1Cl	.	.	.	-17
C=CCN(c1ccccc1)S(=O)(=O)c1cccc(C(=O)Nc2cccc(C)n2)c1	?	14µM*	?	-25
Cc1cc(Nc2ccc(F)c(Cl)c2)n2ncnc2n1	?	15%	?	29
COc1ccc(CCn2c(-c3ccc(Cl)cc3)n[nH]c2=S)cc1OC	0%	13%	-1%	-24
Cc1ccc2ncc(C(=O)Nc3ccc(F)cc3F)c(=O)n2c1	.	.	.	7
O=C(NCC1CCCO1)c1ccc([N+](=O)[O-])o1 (centres undefined)	-3%	-4%	?	-8
